Measurements taken from the supplement of paper PMC10646978.
± gives the standard deviation.

Columns and labels:
Conditions in all cases: modulator concentration 10 µM
[1] = tested on: RAW-Dual (murine macrophage reporter line); test: NF-kB reporter (SEAP) activity fold change vs agonist alone; higher = enhanced NF-kB activity
Summary of the method: (§1)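 In 384-well plates holding 50 000 RAW-Dual murine macrophage reporter cells per well, compound at 10 μM final was pre-incubated for 1 hour at 37 °C, after which a PRR agonist was added overnight. Supernatant SEAP read with QUANTI-Blue at 620 nm absorbance reported NF-κB, and Lucia luciferase read with QUANTI-Luc luminescence reported IRF. Fold change values come from dividing each reporter signal by the mean of agonist-only control wells on the same plate, averaged over replicate plates with propagated errors.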

[2] = tested on: RAW-Dual (murine macrophage reporter line); test: IRF reporter (Lucia luciferase) activity fold change vs agonist alone; higher = enhanced IRF activity
Summary of the method: as §1

[3] = tested on: RAW-Dual (murine macrophage reporter line); test: viability score (confluency relative to resting cells, overnight) (fraction); higher = more viable, active = viable (0.7 or more)
Summary of the method: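 In 384-well plates, RAW-Dual macrophages received compound at a final 10 μM overnight. Two confluency masks were then made with IncuCyte software from IncuCyte images of all imaged wells. The viability score is defined as confluency relative to resting cells. Passing the cutoff required both masks to lie above 70% of resting cells.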

[4] = agonist: CpG ODN 1826 0.5 ug/mL

Row | Structure (SMILES) | NF-kB reporter [1, 4] | NF-kB reporter ([1]; agonist: LPS 0.1 ug/mL) | NF-kB reporter ([1]; agonist: MPLA […]) | IRF reporter ([2]; agonist: 3'3'-cGAMP 10 ug/mL) | IRF reporter ([2]; agonist: LPS 0.1 ug/mL) | IRF reporter ([2]; agonist: MPLA […]) | viability score [3]
1 | Cc1cc(CCNS(=O)(=O)c2cccc(C(F)(F)F)c2)nn1C | 0.898 ± 0.068 | 0.995 ± 0.1 | 0.988 ± 0.06 | 0.96 ± 0.06 | 0.961 ± 0.097 | 1 ± 0.23 | 1 (active)
2 | CC1(C)OC(=O)NC1=O [Prestw-829] | 1 ± 0.076 | 1.07 ± 0.065 | 0.958 ± 0.024 | 0.93 ± 0.051 | 0.958 ± 0.13 | 1.01 ± 0.12 | 0.998 (active)
3 | COC(=O)NN=Cc1cccs1 | 1.04 ± 0.19 | 1.05 ± 0.084 | 0.974 ± 0.11 | 0.987 ± 0.031 | 1 ± 0.096 | 1.22 ± 0.21 | 0.997 (active)
4 | O=C(COc1ccc2ccccc2c1)Nc1cnoc1 | 1.12 ± 0.35 | 1.14 ± 0.081 | 1.12 ± 0.088 | 0.92 ± 0.053 | 1.05 ± 0.17 | 0.942 ± 0.1 | 1 (active)
5 | COc1ccc2[nH]c(S(=O)Cc3ncc(C)c(OC)c3C)nc2n1 (stereo unspecified) [Prestw-1351] | 0.872 ± 0.15 | 1.15 ± 0.16 | 0.994 ± 0.11 | 0.819 ± 0.029 | 1.11 ± 0.14 | 1.24 ± 0.13 | 0.974 (active)
6 | O=C(CC1CCCCN1S(=O)(=O)c1ccccc1)NCCC1=CCCCC1 (stereo unspecified) | 0.994 ± 0.13 | 1.21 ± 0.095 | 0.903 ± 0.13 | 1.03 ± 0.054 | 1.23 ± 0.08 | 1.38 ± 0.11 | 1.01 (active)
7 | Cc1ccc(Nc2nccc(N(C)c3ccc4c(C)n(C)nc4c3)n2)cc1S(N)(=O)=O | 0.71 ± 0.11 | 1.84 ± 0.36 | 2.52 ± 0.16 | 0.146 ± 0.014 | 0.835 ± 0.15 | 1.18 ± 0.14 | 0.78 (active)
8 | Cc1cc(C)n(CCNc2nc3ccccc3s2)n1 | 1.07 ± 0.1 | 1.08 ± 0.085 | 1 ± 0.1 | 1.08 ± 0.055 | 1.18 ± 0.081 | 1.14 ± 0.29 | 0.993 (active)
9 | COc1ccccc1-n1ncc2c(C)nnc(SCC(=O)NCc3ccccc3Cl)c21 | 0.739 ± 0.33 | 0.987 ± 0.077 | 0.761 ± 0.19 | 0.781 ± 0.13 | 0.882 ± 0.15 | 0.781 ± 0.15 | 0.944 (active)
10 | O=C(C=Cc1ccc(Br)cc1)c1c(-c2ccccc2)c2cc(Cl)ccc2[nH]c1=O | 0.876 ± 0.068 | 0.792 ± 0.055 | 1.03 ± 0.099 | 0.858 ± 0.039 | 1.4 ± 0.09 | 1.5 ± 0.16 | 0.997 (active)
11 | CC[C@H](C)C(=O)O[C@H]1CCC=C2C=C[C@H](C)[C@H](CC[C@@H]3C[C@@H](O)CC(=O)O3)[C@H]21 | 1.34 ± 0.13 | 1.57 ± 0.14 | 1.04 ± 0.063 | 0.751 ± 0.051 | 1.01 ± 0.061 | 1.1 ± 0.085 | 0.935 (active)
12 | Nc1nonc1C(=O)NN=Cc1cc(Br)c(O)c(Br)c1 | 1.05 ± 0.085 | 1.01 ± 0.076 | 1.03 ± 0.054 | 0.938 ± 0.11 | 1.08 ± 0.12 | 1.05 ± 0.23 | 0.997 (active)
13 | CCOc1ccc(C=C2SC(=S)N(C)C2=O)cc1 | 0.96 ± 0.075 | 1.01 ± 0.072 | 0.905 ± 0.073 | 0.962 ± 0.049 | 1.39 ± 0.15 | 1.3 ± 0.23 | 1.01 (active)
